Results reported in PubChem BioAssay (Tox21).
Records with an inconclusive call do not appear. Values without a mark were called inactive. Calls follow the shape of the dose curve; as a rule, active = well fitted activation curve with a large enough effect in the repeat runs; inconclusive = weak or mixed curves; inactive = flat fitted curve, though single readings scatter.

Assay: A CellTox Green Cytotoxicity Assay to monitor cytotoxicity in HEK293 cells - 8 hour (AID 1224884); also: nearly all actives have a fitted effect of over 35% in size
Settings: CellTox Green fluorescence; series mostly up to 76.8 µM; cytotoxicity increase: at the top concentration
Text: National Center for Advancing Translational Sciences [NCATS]
NIH Chemical Genomics Center [NCGC]
U.S. Environmental Protection Agency [EPA]
National Institutes of Environmental Health Sciences [NIEHS]
National Toxicology Program [NTP]
Cell-based models are critical for drug discovery. Determining the natural cytotoxic effects resulting from test compounds is an essential research activity. A CellTox Green Cytotoxicity Assay to monitor cytotoxicity in real time of continues cell culture during 40 hours of the compound treatment was used to screen Tox21 10K library compounds in Hek293 cells. CellTox Green Cytotoxicity Assay is a nonlytic, homogeneous, biofluorescent method to measure cytotoxicity in cell culture after experimental manipulation. The assay system uses a proprietary asymmetric cyanine dye that is excluded from viable cells but preferentially stains the dead cell's DNA. […] Viable cells produce no appreciable increases in fluorescence. Therefore, the fluorescence signal produced by the binding interaction with dead cell DNA is proportional to cytotoxicity.
The mixture of Hek293 cell suspension and reagents were dispensed at 600cells/6 ul/well in 1536-well tissue culture treated black solid bottom plates using a Multidrop dispenser. After the assay plates were incubated at a 37 C/5% CO2 incubator for 5 hours, 23 nL of compounds dissolved in DMSO, positive and negative controls was transferred to the assay plate by a pintool work station. The plates were incubated at 37 C for 40 hours. The fluorescence intensity were measured at 0h, 8h, 16h, 24h, 32h and 40h time points using ViewLux plate reader during compound treatment.
% is scaled to controls: 0 for no effect and ±100 for the full control effect.

| Compound | cytotoxicity increase |
| --- | --- |
| N#CCC(=O)NN | 0.0043% [at 35.3 µM] |
| CC(=O)CCc1ccc(OC(C)=O)cc1 | -0.182% |
| COP(=O)(O)OP(=O)(O)OC | -15.2% |
| CC(CO)(CO)CO | 24.2% |
| CCC(C(=O)OCCN1CCOC(c2ccccc2)C1C)c1ccccc1 (stereo not given) | -6.03% [at 35.3 µM] |
| CCCC(=O)OC/C=C(\C)CCC=C(C)C | 29.8% |
| C=CCN1C[C@H](C(=O)N(CCCN(C)C)C(=O)NCC)C[C@@H]2c3cccc4[nH]cc(c34)C[C@H]21 | 0.493% [at 35.3 µM] |
| O=C1OCCO1 | -2.31% |
| O=C(CCCl)NCCc1ccccc1 | -18% [at 35.3 µM] |
| COC(=O)c1ccccc1C(=O)O | -11.9% |
| COc1ccc(CCO)cc1 | -12.2% |
| CC(=O)OC(C)=O | -17.2% |
| CC(C)C[C@@H]1[C@H](c2ccccc2)OC(=O)N1CCCN1CCCCCC1 | 1.04% [at 35.3 µM] |
| CN(C)CC/C=C1/c2ccccc2COc2ccc(CC(=O)O)cc21 | 1.91% [at 35.3 µM] |
| CO[C@@]1(NC(=O)Cc2cccs2)C(=O)N2C(C(=O)O)=C(COC(N)=O)CS[C@@H]21 | 17.3% [at 35.3 µM] |
| CC(C)Nc1ccccc1 | -3.86% |
| Cn1c(=O)c2[nH]c(Br)nc2n(C)c1=O | -15.1% [at 35.3 µM] |
| CCCCCCCCCCCCCCC(=O)NC(CO)CCCCCCCCCCCCCC (stereo not given) | 12.8% |
| CC1(C)[C@H]2CC[C@](C)(C2)[C@H]1O | -12.6% |
| NCC1(Cc2noc(=O)[nH]2)CCCCC1 | -7.49% |

| Compound | cytotoxicity increase |
| --- | --- |
| C/C(CC(C)C)=N\O | -9.15% |
| [O-][n+]1cccc(/C(Cl)=N/OC[C@@H](O)CN2CCCCC2)c1 | 3.05% [at 35.3 µM] |
| CCC(=O)CC | -6.17% |
| C=CC/C=C/C | -4.58% |
| O=S(=O)(O)c1ccc2c(N=Nc3ccc(S(=O)(=O)O)c4ccccc34)c(O)c(S(=O)(=O)O)cc2c1 | 7.19% [at 6.97 µM] |
| COc1nc(N)nc2nc[nH]c12 | -17.2% |
| CC1CCc2c(N3CCC(O)CC3)c(F)cc3c(=O)c(C(=O)O)cn1c23 (stereo not given) | 14.7% [at 35.3 µM] |
| Cc1ccc(N)cc1S(=O)(=O)O | -17.4% |
| NCc1ccc(S(N)(=O)=O)cc1 | -8.8% [at 35.3 µM] |
| COc1cc2c(cc1OC)CN(C(=O)[C@H](C)N[C@@H](CCc1ccccc1)C(=O)O)[C@H](C(=O)O)C2 | -12.3% [at 35.3 µM] |
| CC1OCCC1=O (stereo not given) | -1.62% |
| COc1cc2c(cc1OC)C(=O)C(CC1CCN(Cc3ccccc3)CC1)C2 (stereo not given) | -10.9% [at 35.3 µM] |
| CC(=O)OC1CCCCC1C(C)(C)C (stereo not given) | -1.8% |
| CCN1CCCC1CN (stereo not given) | -7.91% [at 35.3 µM] |
| C=CCCCCCCCC | 0.844% |
| CN(C)CCCCl | -7.76% |
| CC(C)OC(=O)CCC(=O)OC(C)C | -3.16% |
| CC/C=C\CCOC(=O)c1ccccc1O | -12% |
| CCCCCCCCCCCCCCCCCCOCCO | -0.0989% [at 15.8 µM] |
| CC1=C(C(=O)O)N2C(=O)[C@@H](NC(=O)[C@H](N)C3=CCC=CC3)[C@H]2SC1 | -3.46% [at 35.3 µM] |
